# What was measured:
# Assay in all cases: PBM binding z-score (relative to random genomic background probes); higher = stronger binding; sequences stand for … in GC…GCGATTGACAGCGTAGAATGAAGG
# [1] = tested on: PPARg:RXRa DBDmut IVT, anti-RXR (DBD mutation: RXRa K156A/R161A, NR concentration 270 nM, RXRa partner concentration 90 nM)
# Summary of the method: (§1)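 Binding buffer was PBS pH 7.4 with 2% milk, 0.02% Triton X-100, 1 mM DTT, 0.2 mg/mL BSA and 0.4 mg/ml salmon testes DNA. In it, ligand-free nuclear receptor dimers were incubated 1 h on custom Agilent 4×180K protein-binding microarrays carrying double-stranded probes. Antibodies against each partner (one per run) detected binding, and z-scores were calculated against random background probes after regression normalization of scanned fluorescence.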
# [2] = tested on: PPARg:RXRa IVT, anti-PPARg (NR concentration 270 nM, RXRa partner concentration 90 nM)
# Summary of the method: as §1
# [3] = tested on: PPARg DBDmut IVT, anti-PPARg (DBD mutation: PPARg1 K132A/R137A, NR concentration 270 nM)
# Summary of the method: as §1
# [4] = tested on: PPARg homodimer (NR concentration 180 nM)
# Summary of the method: as §1
# [5] = tested on: PXR:RXRa (NR concentration 270 nM, RXRa partner concentration 90 nM)
# Summary of the method: as §1
# [6] = tested on: PXR homodimer (NR concentration 270 nM)
# Summary of the method: as §1
# [7] = tested on: RARa:RXR (NR concentration 270 nM, RXRa partner concentration 90 nM)
# Summary of the method: as §1
# [8] = tested on: RARa homodimer (NR concentration 270 nM)
# Summary of the method: as §1
# [9] = tested on: RARb:RXRa (NR concentration 270 nM, RXRa partner concentration 90 nM)
# Summary of the method: as §1
# [10] = tested on: RARb homodimer (NR concentration 270 nM)
# Summary of the method: as §1
# [11] = tested on: RARg:RXRa (NR concentration 270 nM, RXRa partner concentration 90 nM)
# Summary of the method: as §1
# [12] = tested on: RARg homodimer (NR concentration 270 nM)
# Summary of the method: as §1
# [13] = tested on: RXRa DBDmut IVT, anti-RXR (DBD mutation: RXRa K156A/R161A, NR concentration 90 nM)
# Summary of the method: as §1
# [14] = tested on: RXRa homodimer (NR concentration 180 nM)
# Summary of the method: as §1
# [15] = tested on: THRa:RXRa (NR concentration 90 nM, RXRa partner concentration 90 nM)
# Summary of the method: as §1
# [16] = tested on: THRa homodimer (NR concentration 90 nM)
# Summary of the method: as §1
# [17] = tested on: VDR homodimer (NR concentration 270 nM)
# Summary of the method: as §1
# [18] = tested on: VDR:RXRa (NR concentration 270 nM, RXRa partner concentration 90 nM)
# Summary of the method: as §1
Sequence,PBM binding z-score [1],PBM binding z-score [2],PBM binding z-score [3],PBM binding z-score [4],PBM binding z-score [5],PBM binding z-score [6],PBM binding z-score [7],PBM binding z-score [8],PBM binding z-score [9],PBM binding z-score [10],PBM binding z-score [11],PBM binding z-score [12],PBM binding z-score [13],PBM binding z-score [14],PBM binding z-score [15],PBM binding z-score [16],PBM binding z-score [17],PBM binding z-score [18]
ATATGTAGGTTAGGGACATTCAGAAAGTAGGGAA,6.18,5.89,1.59,0.688,0.115,0.777,0.618,1.69,1.04,1.11,0.67,1.27,0.8,0.406,2.32,1.51,0.36,–
CGAACTAGGTCACCAGGACAGTGTAGAGGTTGGA,8.42,8.73,1.75,2.71,1.58,-0.179,2.54,0.514,4.1,3.53,4.35,5.47,1.65,3.25,3.47,2.14,0.343,–
ATATGTAGGTTAGGGCCATTCAGAAAGTAGGGAA,6.52,5.91,1.97,1.54,0.501,0.512,0.535,0.865,1.35,1.13,0.818,0.94,0.769,0.668,1.47,0.811,0.685,–
CCAACTAGGTCACCAGGACAGTGAAGAGGTTGGA,7.98,8.26,1.95,2.72,1.52,0.124,2.69,1.44,4.36,3.74,4.53,5.37,1.24,3.51,3.37,1.89,0.883,–
CGAACTAGGTCACCAGGACAGGGAAGAGGTTGGA,8.23,8.76,5.57,4.22,1.22,0.127,2.58,0.696,4.13,3.18,4.35,4.97,1.23,2.96,3.26,1.9,0.549,–
CGAACTAGGCCACCAGGACAGTGAAGAGGTTGGA,6.89,6.5,-0.0856,-0.263,-0.874,-0.217,-0.512,-0.684,0.821,0.689,0.238,0.672,-0.131,-0.0253,0.954,0.3,-0.183,–
CGAACTAGGTCACAGGACAGTGAAAGGCGACGTA,8.61,8.91,3.67,2.35,1.38,-0.238,2.22,0.616,4.11,3.12,4.25,4.96,1.61,3.27,2.86,0.815,0.381,–
CGAACTAGGTCAAATGACAGTGAAAGGCGACGTA,7.89,8.48,2.82,2.37,1.34,0.00572,2.23,0.892,4.02,2.7,4.37,4.97,2.03,3.11,2.6,0.29,0.337,–
CGAACCAGGTCAAAGGACAGTGAAAGGCGACGTA,4.57,5.82,0.805,1.1,2.07,0.537,2.82,0.116,3.86,2.94,4.32,4.33,2.36,3.81,3.21,1.24,1.15,–
CCGAGTAGGTTGCGAGGGGGCATTCAGTGCGAAT,1.37,2.13,–,0.668,3.67,4.85,2.34,0.292,1.57,1.77,1.99,1.28,1.58,1.27,3.09,0.684,3.23,4.26
CGCACTAGGTCAAAGGACAGTGAAAGGCGACGTA,7.3,8.16,0.801,0.993,1.27,0.0363,2.25,0.165,3.84,3.01,4.03,4.5,1.95,2.87,2.68,0.793,0.314,–
CGAACTAGGTCACCAGTACAGTGAAGAGGTTGGA,8.41,8.76,1.75,2.54,1.59,-0.139,2.65,0.527,3.98,3.14,4.38,5.54,1.33,3.2,3.09,1.33,0.782,–
CCGAGTAGGTTACGAGGGGGCATACAGTGCGAAT,4.86,4.23,–,2.45,4.27,2.55,3.03,1.01,2.15,2.29,3.21,2.68,1.2,2.14,3.61,0.618,2.68,4.67
CTATTTAGGTTAAGGGGGTCATTCAGTTTGAAAG,6.86,6.59,–,5.85,5.9,12.3,5.84,2.72,3.71,3.95,5.19,4.01,2.74,5.73,4.05,2.07,6.2,7.31
CCGAGTAGGTTACGAGGGGGCTTTCAGTGCGAAT,4.79,4.3,–,0.789,2.01,0.241,1.55,-0.415,1.41,0.961,1.85,1.36,0.879,1.08,2.33,0.299,0.538,2.13
TCGAGTAGGTTACGGGGGCAGTCAGGGATGAAGA,5,5.6,–,2.04,2.33,1.2,2.43,0.156,2.36,2.06,2.82,2.3,1,2.21,2.81,1,1.25,2.8
ATATGTAGGTTAGGGTCATTCTGAAAGTAGGGAA,6.26,6.44,1.97,2.88,4.18,1.87,–,1.91,3.35,3.35,3.61,2.78,2.79,4.88,4.05,3.12,3.77,–
CTATGTAGGTTAAGGGGGTCATGCAGTTTGAAAG,7.51,7.75,–,4.7,5.74,8.41,6,1.78,3.79,4.24,5.46,4.16,2.12,6.12,4.11,2.49,5,7.13
CCGAGTAGGTTACGAGGGGGCATTCCGTGCGAAT,4.52,4.42,–,1.68,4.37,0.912,2.94,0.747,2,1.89,3.09,2.37,1.01,2.12,3.56,0.446,2.75,4.84
TCGAGTAGGTTACGGGAGCATTCAGGGATGAAGA,2.84,3.32,–,-0.122,0.0708,-0.797,0.667,-0.752,0.692,-0.0117,0.484,0.553,-0.267,0.792,1.89,-0.885,-0.591,0.0873
CGAACTAGGTCACCAGAACAGTGAAGAGGTTGGA,8.55,8.85,1.39,1.64,1.29,-0.143,2.45,0.0997,4.2,3.14,4.44,5.22,1.11,–,2.87,0.853,0.565,–
CGAACTAAGTCACCAGGACAGTGAAGAGGTTGGA,2.13,1.61,-0.0362,0.131,-0.257,0.203,0.00404,-0.12,0.526,0.502,–,0.343,0.000632,0.285,1.27,0.708,0.106,–
CGAACTAGGTCAAAGGTCAGTGAAAGGCGACGTA,8.37,9.1,4.58,5.51,–,0.306,–,2.87,–,5.03,–,6.89,2.37,–,4.55,1.2,1.85,–
CTTTGTAGGTTAAGGGGGTCATTCAGTTTGAAAG,7.24,7.18,–,3.76,5.9,12,5.32,2.04,3.67,3.99,5.28,4.16,2.79,6.08,3.97,2.08,5.68,7.48
CGAACTATGTCACCAGGACAGTGAAGAGGTTGGA,4.52,3.71,0.886,0.475,-0.0276,-0.042,0.322,0.192,0.847,0.797,0.591,0.719,-0.0649,0.602,1.66,0.878,0.455,–
CGAACTAGGTCAAAAGACAGTGAAAGGCGACGTA,7.84,7.79,0.23,0.576,0.624,-0.275,1.45,-0.196,3.17,1.72,–,3.68,1.21,2.54,1.64,-0.0657,-0.0484,–
CTATGTAGGTTAAGGGGGTAATTCAGTTTGAAAG,7.52,7.27,–,2.67,2.99,1.83,2.31,1.28,2.32,1.84,2.06,1.59,1.27,1.95,2.44,1.35,1.41,3.5
ATATGTAGGTTAGCGTCATTCAGAAAGTAGGGAA,6.57,6.84,1.38,0.87,-0.0758,0.0634,-0.121,0.244,0.594,0.285,0.435,0.62,-0.0875,–,0.15,-0.253,0.0488,–

# Reference: the supplement of paper PMC6555819
